From PubChem BioAssay
Only some compounds are listed: those with a hit (about 3% of all), similar ones and a draw of the others.
SARS PLpro yeast: blocks SARS-CoV papain-like protease in a yeast assay; S. cerevisiae expressing SARS-CoV PLpro, growth rescue; Potency, µM (top dose mostly 32.9 µM), for the others: top-dose activity, positive = growth rescue, hits mostly activators; 330,000 tested, 0.19% active; AID 485353; calls by dose curve; further: 0% is about no effect; nearly all actives have a fitted effect of over 55% in size
Sm TGR inh: S. mansoni TGR enzyme inhibition. Potency, µM (highest dose often 114 µM), inactives show top-dose activity change, negative = inhibition, usual class: inhibitors. Q962Y6. 360,000 tested, 3% active. AID 485364. purified TGR, DTNB reduction, TNB absorbance 405 nm; active means well fitted inhibition curve with a large enough effect; inconclusive means small, poorly fitted or top-dose-only effect; inactive means no such curve, though single readings can be large or run the other way; further: on the % scale 0 is the no-effect control and ±100 the full control effect; nearly all actives have a fitted effect of over 60% in size
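Kinetic colorimetric format: TGR-catalysed, NADPH-driven DTNB reduction monitored via TNB absorbance. Enzyme dispensed at 20 nM; compound exposure 15 min at room temperature before reaction start.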
The depositor's hits bear a star; ? = inconclusive; . = no result given. Potency means the concentration at half of the fitted maximal effect.

SMILES | SARS PLpro yeast | Sm TGR inh
O=C1CC(N2CCN(c3ccccc3)CC2)C(=O)N1c1cccc(Cl)c1 (centres undefined) | -31.1% | ?
CCS(=O)(=O)N1N=C(c2cccc(NS(C)(=O)=O)c2)CC1c1ccccc1 (centres undefined) | 0.2% | -22.6%
Cc1ccc(S(=O)(=O)N/N=C/c2cc(Br)c(C)o2)cc1 | -15.5% | 0.1µM*
Cc1cc(C(=O)CS(=O)(=O)c2ccccc2)cc(C)c1O | -0.4% | 22.4µM*
CCCc1nc2sc3c(c2c(=O)n1NC(=O)CCC(=O)OC)CCCC3 | -0.2% | 1.5%
Cc1cccc(-c2nc(CS(=O)CC(=O)NC3CCCCC3)c(C)o2)c1 (centres undefined) | 4.7% | 56.2µM*
Cc1oc(-c2ccccc2)nc1Cn1c(=O)cc(-c2ccccc2)c2c(C)nn(C)c21 | . | -6.6%
CCCOc1ccc(C(=O)Nc2ccc(NC(=O)c3ccccc3)c(Br)c2)cc1 | . | 3.1%
CCc1ccccc1NC(=O)CCCn1c(=O)c2cccn2c2ccccc21 | . | 6.8%
Cc1ccc(C(c2c(C)n(C)n(-c3ccccc3)c2=O)c2c(C)n(C)n(-c3ccccc3)c2=O)s1 | 28.3% | 25.1µM*
Cc1ccc(-n2c(=O)c3c(C)c(C(=O)N(C)C)sc3n(CC(=O)C(C)(C)C)c2=O)cc1C | . | 3.6%
CCCN(CC#CCOc1ccc(OC)cc1)CCC | 0.2% | 12.6µM*
CCC1CCCCN1CCCNC(=O)c1ccc2c(c1)N(Cc1ccc(Cl)cc1)C(=O)c1ccccc1S2(=O)=O (centres undefined) | . | 4.5%
Cc1ccc(NC(=O)CC2Sc3ccccc3NC2=O)c(Br)c1 (centres undefined) | . | -8.5%
CCOC(=O)c1ccc(Nc2c(-c3ccc(O)c(OC)c3)nc3nc[nH]n23)cc1 | . | 31.6µM*
O=c1c(C(c2ccc(F)cc2)c2c(O)nc3n(c2=O)CCS3)c(O)nc2n1CCS2 | 1.6% | 0.794µM*
Cn1c(=O)n(C/C=C/c2ccccc2)c(=O)c2c1nc1n2CCN1c1ccc(F)cc1 | . | -1.3%
COc1ccc(/C=C2\SC(=Nc3ccccc3)NC2=O)cc1 | -3.0% | 0.0%
Cc1ccc2cc(CN(Cc3ccc4c(c3)OCO4)Cc3nnnn3Cc3ccco3)c(=O)[nH]c2c1C | -2.2% | ?
COc1ccc2[nH]c(=O)c(CN(Cc3ccco3)Cc3nnnn3Cc3ccccc3)cc2c1 | 10.2% | 35.5µM*
Cc1ccc2c(c1)C(C)(C)[C@]1(C)NC(=O)CCN21 | 8.1% | 7.2%
O=C(NCc1cccc(F)c1)c1cccc(NC(=O)c2nsc3ccccc23)c1 | . | 6.8%
Cc1cccc(-c2nc(S(=O)(=O)c3ccccc3)c(N3CCOCC3)o2)c1 | -0.3% | 44.7µM*
CCCOc1ccc(N2C(=O)CC(N3CCN(c4ccc([N+](=O)[O-])cc4)CC3)C2=O)cc1 (centres undefined) | -8.3% | -30.8%
Clc1ccc(-c2nc(/C=N/N3CCOCC3)c3ccccn23)cc1 | 0.9% | 44.7µM*
SMILES | SARS PLpro yeast | Sm TGR inh
O=[N+]([O-])c1ccccc1/C=N\Nc1nccs1 | 5.3% | 11.5%
Cc1ccc(S(=O)(=O)/N=C2/NC(=O)/C(=C\c3ccco3)S2)cc1 | -23.8% | ?
CCCCNC(=O)c1cccc(NC(=O)c2nsc3ccccc23)c1 | . | 6.7%
O=C(CC1Oc2ccccc2NC1=O)NC1CC1 (centres undefined) | 4.4% | 79.4µM*
CCn1cc(C(=O)N2CCN(c3ccccc3F)CC2)c(=O)c2cc(S(=O)(=O)N(C)C)ccc21 | . | 6.9%
O=C(NC(=S)NCC1CCCO1)c1ccccc1Br (centres undefined) | 7.8% | -12.8%
O=C(NC(=S)Nc1ccccc1Br)C1CCCC1 | 5.4% | 12.6µM*
Cc1ccc2c(CN3CCCCC3C)cc(=O)oc2c1 (centres undefined) | -1.0% | 1.8%
N[C@@H](Cc1ccc(N(CCCl)CCCl)cc1)C(=O)O | . | 14.1µM*
O=C(CC(C(=O)O)c1ccc(F)cc1)c1ccc(Cl)cc1 (centres undefined) | 0.8% | -8.0%
COc1cccc(CNC(=O)C(=O)NCC(c2cccs2)S(=O)(=O)c2cccs2)c1 (centres undefined) | . | 25.1µM*
Cc1ccc(CNC(=O)C(CC(C)C)NS(=O)(=O)c2ccc3c(c2)oc(=O)n3C)cc1 (centres undefined) | . | 42.2%
Cc1nc(-c2ccc(S(=O)(=O)N3CCN(c4ccccc4F)CC3)cc2)co1 | . | 7.3%
CC1CCN(C(=O)CSc2nc(-c3ccccc3)no2)CC1 | . | 2.1%
COc1cc(OC)c(NC(=O)Nc2c(C)n(C)n(-c3ccccc3)c2=O)cc1Cl | . | 3.5%
CCc1ccc(NC(=O)CSc2c(C)cnc3c2c(=O)n(C)c(=O)n3C)cc1 | . | 5.7%
CCCCN(CC)c1nc(-c2ccccc2F)nc2ccccc12 | . | 17.2%
CC1(C)CC2CC(C)(CN2Cc2c(O)ccc3ccccc23)C1 (centres undefined) | -1.2% | 6.31µM*
